A short description of experiment [1]: S16 Schwann cell viability assay (CellTiter-Glo assay) (AID 624031).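 Also: native untransfected S16 rat Schwann cells; nearly all actives have a fitted effect of over 70% in size.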 The gist of the method:
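Cells were seeded at 500-750 per well in phenol red-free DMEM with 10% FBS and left overnight. Compounds or DMSO were pinned in, incubation ran 24 h at 37 °C/5% CO2, then CellTiter-Glo reagent was added and luminescence measured.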
Background: ATP-based viability assays read luminescence as a measure of living cells.

Experiment [2] is described as follows: S16 Schwann cell PMP22 intronic element beta-lactamase assay (AID 624044; calls by dose curve; also: nearly all actives have a fitted effect of over 15% in size). The conditions noted are these: S16 rat Schwann cells, PMP22 element beta-lactamase FRET, 24 h; ratio activity, negative = inhibition: at 38.3 µM (top of the series). The gist of the method: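 Rat S16 Schwann cells with beta-Lac driven by a PMP22 intronic element, compound-treated 24 h at 37 °C. LiveBLAzer FRET B/G read: 460 nm normalized to potassium clavulanate vs DMSO; 535 nm FRET as viability; concentration-effect curves classified.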

The subject of experiment [3] is 7G8. Briefly: qHTS profiling for inhibitors of Plasmodium falciparum proliferation (AID 504749). Also: nearly all actives have a fitted effect of over 60% in size. Also: potency is read from the fitted curve at half-maximal effect. The conditions noted are these: P. falciparum in erythrocytes, SYBR Green DNA, 72 h; series mostly up to 28.7 µM. Put shortly:
(§1)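 P. falciparum-infected erythrocytes (0.3% parasitemia, 2.5% hematocrit) incubated with compound 72 h at 37 C, 5% CO2. Parasite DNA detected by SYBR Green after lysis, overnight at room temperature; normalised to 0.29 uM artemisinin and DMSO.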

The test system of experiment [4] is ATS95. The experiment is described as above. The conditions noted are these: P. falciparum in erythrocytes, SYBR Green DNA, 72 h; series mostly up to 28.7 µM. Put shortly:
as §1

The test system of experiment [5] is CP247. Described as above. The settings on record: P. falciparum in erythrocytes, SYBR Green DNA, 72 h; series mostly up to 28.7 µM. The gist of the method:
as §1

Experiment [6] deals with CP260. The description is as above. The settings on record: P. falciparum in erythrocytes, SYBR Green DNA, 72 h; series mostly up to 28.7 µM. The gist of the method: as §1
For experiment [7], the system named is CP266. The description is as above. The settings on record: P. falciparum in erythrocytes, SYBR Green DNA, 72 h; series mostly up to 28.7 µM. Put shortly: as §1
Experiment [8] has as its system CP291. The experiment is described as above. The conditions noted are these: P. falciparum in erythrocytes, SYBR Green DNA, 72 h; series mostly up to 28.7 µM. The gist of the method:
as §1

Experiment [9] relates to CP297. The experiment is described as above. The conditions noted are these: P. falciparum in erythrocytes, SYBR Green DNA, 72 h; series mostly up to 28.7 µM. The gist of the method: as §1
The subject of experiment [10] is CP335. The experiment is described as above. The settings on record: P. falciparum in erythrocytes, SYBR Green DNA, 72 h; series mostly up to 28.7 µM. Put shortly: as §1
Experiment [11] has as its system DIV17. Described as above. The settings on record: P. falciparum in erythrocytes, SYBR Green DNA, 72 h; series mostly up to 28.7 µM. The gist of the method: as §1
The test system of experiment [12] is GB4. Described as above. The conditions noted are these: P. falciparum in erythrocytes, SYBR Green DNA, 72 h; series mostly up to 28.7 µM. The gist of the method:
as §1

The test system of experiment [13] is P93_24. The description is as above. The settings on record: P. falciparum in erythrocytes, SYBR Green DNA, 72 h; series mostly up to 28.7 µM. Put shortly: as §1
The test system of experiment [14] is PC15. The description is as above. The settings on record: P. falciparum in erythrocytes, SYBR Green DNA, 72 h; series mostly up to 28.7 µM. Put shortly:
as §1

The test system of experiment [15] is PC26. Described as above. The conditions noted are these: P. falciparum in erythrocytes, SYBR Green DNA, 72 h; series mostly up to 28.7 µM. The gist of the method: as §1
For experiment [16], the system named is PC49. The description is as above. The conditions noted are these: P. falciparum in erythrocytes, SYBR Green DNA, 72 h; series mostly up to 28.7 µM. The gist of the method: as §1
The subject of experiment [17] is TAB109. The description is as above. The settings on record: P. falciparum in erythrocytes, SYBR Green DNA, 72 h; series mostly up to 28.7 µM. Put shortly: as §1
Experiment [18] deals with TAB165. The experiment is described as above. The conditions noted are these: P. falciparum in erythrocytes, SYBR Green DNA, 72 h; series mostly up to 28.7 µM. Put shortly: as §1
The target in experiment [19] is Luciferin 4-monooxygenase (Photinus pyralis) (UniProt P08659). Briefly: Biochemical firefly luciferase enzyme assay for NPC (AID 624030). Also: nearly all actives have a fitted effect of over 70% in size. Also: potency is read from the fitted curve at half-maximal effect. The gist of the method:
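Purified P. pyralis luciferase at 10 nM in 50 mM Tris Acetate (final), luminescence read within 5 minutes of enzyme addition to compounds. Activity normalised to PTC124 versus DMSO; concentration-response curves classed by r2, magnitude and activity.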

The subject of experiment [20] is CP215. Briefly: qHTS profiling for inhibitors of Plasmodium falciparum proliferation (AID 504749). Also: nearly all actives have a fitted effect of over 60% in size. Also: potency is read from the fitted curve at half-maximal effect. The conditions noted are these: P. falciparum in erythrocytes, SYBR Green DNA, 72 h; series mostly up to 28.7 µM. Put shortly:
as §1

Records with an inconclusive call do not appear. Unmarked numbers belong to inactive results. Activity calls are given as the source filed them. Unless noted, calls follow the shape of the dose curve; as a rule, active = well fitted curve in the direction sought with a large enough effect; inconclusive = small, poorly fitted or top-dose-only effect, or another doubt; inactive = no such curve, though single readings can be large; an effect the other way counts as inactive or inconclusive.

Luciferin 4-monooxygenase (Photinus pyralis), sequence (P08659 whole entry, looked up): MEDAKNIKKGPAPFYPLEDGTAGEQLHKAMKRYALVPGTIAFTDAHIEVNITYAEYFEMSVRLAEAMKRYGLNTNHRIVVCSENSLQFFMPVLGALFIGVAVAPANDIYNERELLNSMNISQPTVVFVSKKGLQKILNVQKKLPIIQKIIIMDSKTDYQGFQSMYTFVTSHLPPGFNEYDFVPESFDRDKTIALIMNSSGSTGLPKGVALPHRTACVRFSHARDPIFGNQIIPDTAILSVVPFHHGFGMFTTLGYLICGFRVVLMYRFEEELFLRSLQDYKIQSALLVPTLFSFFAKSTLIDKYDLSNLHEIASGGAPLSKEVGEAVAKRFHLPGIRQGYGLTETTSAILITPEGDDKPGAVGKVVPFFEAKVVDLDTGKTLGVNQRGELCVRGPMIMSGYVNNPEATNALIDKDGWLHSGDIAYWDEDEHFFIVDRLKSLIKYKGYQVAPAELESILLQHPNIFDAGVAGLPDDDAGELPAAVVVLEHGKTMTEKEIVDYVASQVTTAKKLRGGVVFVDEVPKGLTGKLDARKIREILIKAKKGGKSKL

For the compound `CC(CN1CC(=O)NC(=O)C1)N1CC(=O)NC(=O)C1` (stereo not given), the Potency result in experiment [1], in [2], in experiment [3], in experiment [4], in experiment [5] and in [6] was “inactive” each time. In addition, the Potency entry in [7], in [8], in experiment [9], in experiment [10], in experiment [11] and in experiment [12] was “inactive” in each case. The Potency entry in [13], in [14], in experiment [15], in [16], in [17] and in experiment [18] was “inactive” each time.

In the case of `C=C1/C(=C\C=C2/CCC[C@]3(C)[C@@H]([C@H](C)/C=C/[C@@H](O)C4CC4)CC[C@@H]23)C[C@@H](O)C[C@@H]1O`, the Potency entry in experiment [19], in [1], in [2], in experiment [4], in experiment [20] and in experiment [5] was “inactive” in each case. The Potency result in experiment [7], in experiment [9], in experiment [10], in [11], in experiment [12] and in experiment [14] was “inactive” throughout. For the same compound, the Potency entry in [15], in [16] and in experiment [17] was “inactive” each time.

On to `CC1(C)SC2[C@@H](N=CN3CCCCCC3)C(=O)N2[C@H]1C(=O)O` (stereo not given in full), for which the Potency entry in experiment [1], in experiment [2], in experiment [4], in experiment [5], in experiment [6] and in [7] was “inactive” in each case. The Potency entry in [8], in [10], in experiment [11], in experiment [12], in [13] and in [14] was “inactive” in each case. The Potency result in experiment [15], in [16] and in experiment [17] was “inactive” throughout.

With `CC1(C)O[C@@H]2C[C@H]3[C@@H]4CCC5=CC(=O)C=C[C@]5(C)[C@H]4C(O)C[C@]3(C)[C@]2(C(=O)CO)O1` (stereo not given in full), the Potency result in experiment [19], in experiment [1], in experiment [2], in [4], in experiment [20] and in experiment [5] was “inactive” throughout. Moreover, the Potency result in [8], in experiment [9], in [10], in experiment [14], in [15] and in experiment [17] was “inactive” throughout.

With `CC(C)(C)NC[C@H](O)CSc1nc(-c2ccc(C(N)=O)s2)cs1`, the Potency entry in experiment [19], in [1], in experiment [2], in [4], in experiment [20] and in experiment [5] was “inactive” in each case. Also, the Potency result in experiment [7], in experiment [8], in experiment [9], in [10], in experiment [12] and in experiment [13] was “inactive” throughout. The Potency entry in experiment [14], in experiment [15], in experiment [16], in experiment [17] and in experiment [18] was “inactive” throughout.

Turning to `C[C@]12C=CC(=O)N[C@@H]1CC[C@@H]1C2CC[C@]2(C)C(C(=O)Nc3cc(C(F)(F)F)ccc3C(F)(F)F)CC[C@@H]12` (stereo not given in full), the Potency entry in experiment [19], in [2], in [5], in [7], in [13] and in experiment [14] was “inactive” in each case. The Potency entry in [15] and in experiment [17] was “inactive” throughout. In addition, the Potency in [3] is 2 µM (active); in [6] it was 5.01 µM (active); in experiment [10], 3.79 µM (active).

Consider `CC(=O)CC(c1ccccc1)C1C(=O)Oc2ccccc2C1=O` (stereo not given), for which the Potency result in experiment [19], in experiment [1], in experiment [2], in experiment [3], in experiment [20] and in experiment [5] was “inactive” throughout. Also, the Potency result in experiment [6], in experiment [7], in [8], in [9], in [10] and in experiment [11] was “inactive” throughout. Also, the Potency result in experiment [12], in experiment [13], in experiment [14], in experiment [15], in experiment [16] and in [17] was “inactive” each time. Moreover, the Potency entry in [18] was “inactive”.

As for `COc1ccc(S(=O)(=O)N2c3ccc(Cl)cc3[C@](O)(c3ccccc3Cl)[C@@H]2C(=O)N2CCC[C@H]2C(N)=O)cc1OC`, the Potency result in experiment [19], in experiment [1], in experiment [2], in [4], in experiment [20] and in [5] was “inactive” throughout. The Potency result in experiment [7], in [8], in [9], in experiment [12], in experiment [16] and in [17] was “inactive” throughout. The Potency in [3] is 11.2 µM (active).

`CC1=C(c2ccc(NN=C(C#N)C#N)cc2)NNC(=O)C1`: in experiment [19], the Potency is 14.4 µM (active). Moreover, the Potency result in experiment [1], in experiment [2], in experiment [4], in experiment [20], in experiment [7] and in experiment [8] was “inactive” throughout. For the same compound, the Potency result in experiment [9], in experiment [10], in [13], in [14], in [15] and in [16] was “inactive” throughout. Also, the Potency entry in [17] and in experiment [18] was “inactive” throughout.

`OC[C@@H](O)C(O[C@@H]1O[C@@H](CO)[C@H](O)[C@H](O)[C@H]1O)[C@H](O)[C@@H](O)CO` (stereo not given in full): the Potency result in [19], in [1], in experiment [2], in [3], in [4] and in experiment [20] was “inactive” each time. The Potency entry in experiment [5], in experiment [6], in experiment [7], in experiment [8], in [9] and in [10] was “inactive” in each case. The Potency entry in [11], in experiment [12], in experiment [13], in [14], in experiment [15] and in experiment [16] was “inactive” throughout. For the same compound, the Potency result in experiment [17] and in experiment [18] was “inactive” throughout.

As to `COc1ccc(C(=O)/C(Br)=C/C(=O)O)cc1`, the Potency entry in experiment [1], in [2], in experiment [5], in experiment [6], in experiment [7] and in experiment [8] was “inactive” throughout. Further, the Potency result in experiment [9], in [13], in experiment [14], in experiment [15] and in [16] was “inactive” throughout. Further, the Potency in [3] is 10 µM (active).

With `CC1OC(OC2C(O)CC(OC3C(O)CC(OC4CCC5(C)C(CCC6C5CCC5(C)C(C7=CC(=O)OC7)CCC65O)C4)OC3C)OC2C)CC(O)C1O` (stereo not given), the Potency entry in experiment [1], in [2], in experiment [20], in experiment [5], in [6] and in experiment [7] was “inactive” in each case. Moreover, the Potency result in experiment [8], in [9], in experiment [13], in [16], in [17] and in experiment [18] was “inactive” in each case. In addition, the Potency in experiment [3] was 12.6 µM (active).

The values above are taken from PubChem BioAssay (NCATS).
